Measurements from PubChem BioAssay AID686979 (National Center for Advancing Translational Sciences (NCATS), 2013).
Where “and” joins values, the source holds several entries; their conditions need not be identical. Equal entries are not always repeated. Out of some 420,000 compounds screened, about 50,000 (12%) were called active. Not shown: some 26% with an inconclusive outcome. The sample holds actives, similar compounds and a random draw of the others, so the mix is not that of the screen. Values without a mark were called inactive. Calls follow the shape of the dose curve; as a rule, active = well fitted inhibition curve with a large enough effect; inconclusive = small, poorly fitted or top-dose-only effect; inactive = flat fitted curve, though single readings scatter.

Experiment: qHTS for Inhibitors of human tyrosyl-DNA phosphodiesterase 1 (TDP1): qHTS in cells in presence of CPT; also: nearly all actives have a fitted effect of over 55% in size
Conditions: chicken DT40 Tdp1-/-;hTDP1 cells + 20 nM CPT, ATP luminescence, 48 h; series mostly up to 46.2 µM; activity change, negative = growth inhibition: at the top concentration
Excerpt: Human tyrosyl-DNA phosphodiesterase 1 (TDP1) is a novel repair gene, and we propose to use it as a new target for anticancer drug development. TDP1 is not an essential protein, but under treatment with topoisomerase I poison (camptothecin: CPT), TDP1 works as a critical factor for cell survival. To directly identify novel TDP1 inhibitors active in a cellular environment, we have knocked-out the Tdp1 gene in chicken DT40 cells (Tdp1-/-) and generated a complemented counterpart cells that contains a stable transfection of the human TDP1 gene (Tdp1-/-;hTDP1 cells). For the primary screen, Tdp1-/-;hTDP1 cells will be exposed to small molecules in the presence or absence of CPT, and their growth kinetics will be evaluated after 48 hours by measuring ATP activity. […] The hit compounds will then be evaluated in the presence or absence of CPT using Tdp1-/- cells. […] In tertiary assays, biochemical gel-based assays will be used to assess whether the hit compounds specifically target TDP1. To this end, we have screened this cell line against the MLSMR in two primary screens. In one screen we add CPT and in the other we screen in the absence of CPT; this AID represents the screen where CPT was present. NIH Chemical Genomics Center [NCGC] NIH Molecular Libraries Probe Centers Network [MLPCN] MLPCN Grant: MH095538 Assay Submitter (PI): Yves Pommier, NCI
DT40-hTDP1 cells with 20 nM Camptothecin (add 20 microL of 1 mM CPT stock in 1 L of cell culture medium) were dispensed at 400 cells/5microL/well in tissue culture treated 1536-well white wall/solid bottom assay plates (Greiner Bio-One North America, NC, U.S.A.) using a Multidrop Combi 8 channel dispenser (Thermo Fisher, Waltham, MA, USA). 23 nL compounds and controls were transferred using the pin tool (Kalypsys, San Diego, CA, USA) to the assay plates. The assay plates were then incubated at 37 masculineC for a minimum 48 hr. Three microL of Cell Titer Glo solution was added to the plates and incubated at RT in dark for 30 min. Luminescence was read using ViewLux (Perkin Elmer) with 1 sec exposure slow speed, high gain and 2x binning.
% is scaled to controls: 0 for no effect and ±100 for the full control effect; potency is read from the fitted curve at half-maximal effect.

| Structure (SMILES) | activity change, negative = growth inhibition [%] | Potency |
| --- | --- | --- |
| CCN(CC(=O)NCc1ccco1)S(=O)(=O)c1ccc(F)cc1 | -0.0669 |  |
| COc1cccc(CNc2nc(NCc3cccs3)nc3ccsc23)c1 |  | 23.1 µM (active) |
| Cc1ccc(OC(=O)CSc2nnc(-c3cccs3)o2)cc1 | 1.42 |  |
| COc1ccc(NS(=O)(=O)c2cccc(C(=O)NCCc3ccc(S(N)(=O)=O)cc3)c2)cc1 | -12.7 |  |
| CC(NC(=O)COc1ccc(-c2ccccc2)cc1)C1CCCO1 (configuration not stated) |  | 20.6 µM (active) |
| CCOc1ccccc1NC(=S)N1CCN(c2cccc(C)c2C)CC1 |  | 11.6 µM (active) |
| CCOC(=O)c1ccccc1NC(=O)c1c(N)n(C)c(=O)[nH]c1=O | -25.9 |  |
| Cc1nn(CCOc2ccccc2)c(=O)n1-c1ccccc1F | -4.12 |  |
| CN(CC1CCCO1)S(=O)(=O)c1ccc(C(=O)Nc2ccc([N+](=O)[O-])cc2)cc1 (configuration not stated) |  | 23.1 µM (active) |
| O=C(NCC(=O)N1CCC2(CC1)NCCc1[nH]cnc12)c1ccc(Br)cc1 | -15.1 |  |
| CC(C)C1Cc2[nH][nH]c(=O)c2C(c2ccc(Cl)cc2)O1 (configuration not stated) | -11.6 |  |
| O=C(c1ccc(Cl)nc1)N1CCN(S(=O)(=O)c2ccc3c(c2)OCCO3)CC1 | -29.3 |  |
| CCCNC(=O)C1CCN(c2nc3ccc(C)cc3[nH]2)CC1 | -11.4 |  |
| CCOC(=O)C1=C(c2ccccc2)NC(=O)NC1c1cc(OC)c(OC)cc1OC (configuration not stated) | 3.86 |  |
| CCN(CC)CCn1cnc2c1c(=O)[nH]c(=O)n2Cc1ccccc1 | 5.18 |  |
| CCN1CCN(Cc2c(O)ccc3c(=O)c(-c4ccc(OC)c(OC)c4)c(C(F)(F)F)oc23)CC1 | -18.3 |  |
| CC(=O)N1CCC2(CC1)CCN(c1ccncc1)CC2 | -0.882 |  |
| COc1ccc(NC(=O)CN(C)C(=O)Cc2coc3cc(C)c(C)cc23)cc1 | -2.55 |  |
| CCN(C(=O)Cn1cnc2sc(C)c(S(=O)(=O)N3CCN(c4ncccn4)CC3)c2c1=O)c1ccccc1F | -17.6 |  |
| O=C1CCCN1C(=O)COc1ccc([N+](=O)[O-])cc1 | 10.3 |  |
| CCN(CC)S(=O)(=O)c1ccc2[nH]cc(C(=O)NCCc3ccccc3)c(=O)c2c1 |  | 14.6 µM (active) and 23.1 µM (active) |
| Nc1nc(NCC(=O)O)nc(N2CCCCCC2)c1[N+](=O)[O-] | 5.37 |  |
| O=C(Oc1ccc(F)cc1)N1CCOCC1 |  | inactive |
| N#Cc1c(-c2ccccc2)nc(SCc2cccc(C(F)(F)F)c2)[nH]c1=O | -0.969 |  |
| COc1ccccc1-c1nn(Cc2ccccc2)cc1C(=O)N1CCN(c2ncccn2)CC1 |  | 25.9 µM (active) |
| CCN(CC)S(=O)(=O)c1ccc(N2CC(C(=O)NCc3cccnc3)CC2=O)cc1 (configuration not stated) | -1.05 |  |

| Structure (SMILES) | activity change, negative = growth inhibition [%] | Potency |
| --- | --- | --- |
| COc1ccc(C(=O)N(C)Cc2ccc(OC)c(OC)c2OC)cc1S(=O)(=O)N1CCOCC1 | -1.37 |  |
| COc1ccc(N2CCN(Cc3nnc(-c4ccccc4)o3)CC2)cc1 | -12.2 |  |
| CCc1ccc2oc(-c3ccc(NC(=O)c4cc5ccccc5o4)cc3)nc2c1 | -21.5 |  |
| CC1=C(c2ccc(C)c(C)c2)S(=O)(=O)NC1=NCc1ccccc1Cl | -16 |  |
| Cc1c(C(=O)N2CCOCC2)[nH]c2ccc(OCc3ccccc3)cc12 | -21.9 |  |
| CCOCCCNC(=O)C(NC(=O)Cc1c[nH]c2ccccc12)c1ccc(OC)cc1 (configuration not stated) | 2.87 |  |
| CN(CC(=O)Nc1cccc(F)c1)CC(=O)Nc1cccc([N+](=O)[O-])c1 | -27.1 |  |
| CCOc1ccc(/C(O)=C2/C(=O)C(=O)N(Cc3cccnc3)C2c2ccc(N(C)C)cc2)c(C)c1 (configuration not stated) | -2.62 |  |
| Cc1cc(F)ccc1N1CCC(N2CCN(C)C(CCO)C2)CC1 (configuration not stated) | -17.2 |  |
| COC(=O)c1sc2ncccc2c1OCc1ccc(Cl)cc1Cl | -28.6 |  |
| CCCCC(=O)N/N=C(\C)CC(=O)Nc1cc(Cl)ccc1OC | -9.87 |  |
| Cc1cc(C(=O)N2CCN(c3ccccn3)CC2)c(C)o1 |  | 17.8 µM (active) |
| O=C(COC(=O)CNC(=O)C1CCCCC1)NCc1ccccc1 | 15.2 |  |
| O=C(Nc1c(Br)cc2c(c1Br)Cc1ccccc1-2)C(F)(F)F | -14 |  |
| C=CCc1cc(S(=O)(=O)c2ccc(O)c(CC=C)c2)ccc1O | -21.5 |  |
| CC(=O)c1c(C)n(-c2ccc(N(C)C)cc2)c2ccc(OCC(N)=O)cc12 |  | 18.4 µM (active) |
| NS(=O)(=O)c1ccc(-c2ccc(/C=C3\SC(=O)NC3=O)o2)cc1 | -26.6 |  |
| COc1ccc([C@H]2CC(=O)C=C(c3ccc(C)cc3)C2)cc1 | -23.5 |  |
| Cc1c(C(=O)NC(=S)NCc2cccnc2)oc2ccccc12 | -16.7 |  |
| O=S(=O)(c1ccccc1)c1nc(-c2ccc(Cl)cc2Cl)oc1N1CCCCC1 |  | 14.6 µM (active) |
| CCOc1cc(C)c(S(=O)(=O)NCc2ccccn2)cc1C | 12.8 |  |
| COc1ccc(CCNC(=O)C(=O)NCC2OCCN2S(=O)(=O)c2ccc(F)cc2)cc1OC (configuration not stated) | -25 |  |
| O=C1/C(=C\c2cccnc2)CN(Cc2ccccc2)C/C1=C\c1cccnc1 |  | 5.17 µM (active) |
| O=C(NCc1ccco1)C(c1ccncc1)N(C(=O)Cn1nnc2ccccc21)c1ccccc1 (configuration not stated) | 3.69 |  |
| CCOC(=O)c1cccc(NC(=O)c2ccc(F)cc2F)c1 |  | inactive |
| CC1CCN(c2ccc(S(=O)(=O)Nc3cc(C(=O)O)cc(C(=O)O)c3)cc2[N+](=O)[O-])CC1 | 6.32 |  |
